# Screen size: about 310,000 compounds; about 14,000 (4.5%) showed an effect of 50% or more. The effect is printed as a negative number. The full list was thinned out, with strong results kept by preference.
# Molecular target: human ether-à-go-go-related gene (hERG) potassium channel (human, UniProt Q12809)
# Test: primary screen, population patch clamp on CHO cells stably expressing hERG; higher = less effect of the substance
# 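Further: peak tail current of the secondary pulse compared with the same well before compound.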
# Chain of human ether-à-go-go-related gene (hERG) potassium channel (Q12809 whole entry, looked up): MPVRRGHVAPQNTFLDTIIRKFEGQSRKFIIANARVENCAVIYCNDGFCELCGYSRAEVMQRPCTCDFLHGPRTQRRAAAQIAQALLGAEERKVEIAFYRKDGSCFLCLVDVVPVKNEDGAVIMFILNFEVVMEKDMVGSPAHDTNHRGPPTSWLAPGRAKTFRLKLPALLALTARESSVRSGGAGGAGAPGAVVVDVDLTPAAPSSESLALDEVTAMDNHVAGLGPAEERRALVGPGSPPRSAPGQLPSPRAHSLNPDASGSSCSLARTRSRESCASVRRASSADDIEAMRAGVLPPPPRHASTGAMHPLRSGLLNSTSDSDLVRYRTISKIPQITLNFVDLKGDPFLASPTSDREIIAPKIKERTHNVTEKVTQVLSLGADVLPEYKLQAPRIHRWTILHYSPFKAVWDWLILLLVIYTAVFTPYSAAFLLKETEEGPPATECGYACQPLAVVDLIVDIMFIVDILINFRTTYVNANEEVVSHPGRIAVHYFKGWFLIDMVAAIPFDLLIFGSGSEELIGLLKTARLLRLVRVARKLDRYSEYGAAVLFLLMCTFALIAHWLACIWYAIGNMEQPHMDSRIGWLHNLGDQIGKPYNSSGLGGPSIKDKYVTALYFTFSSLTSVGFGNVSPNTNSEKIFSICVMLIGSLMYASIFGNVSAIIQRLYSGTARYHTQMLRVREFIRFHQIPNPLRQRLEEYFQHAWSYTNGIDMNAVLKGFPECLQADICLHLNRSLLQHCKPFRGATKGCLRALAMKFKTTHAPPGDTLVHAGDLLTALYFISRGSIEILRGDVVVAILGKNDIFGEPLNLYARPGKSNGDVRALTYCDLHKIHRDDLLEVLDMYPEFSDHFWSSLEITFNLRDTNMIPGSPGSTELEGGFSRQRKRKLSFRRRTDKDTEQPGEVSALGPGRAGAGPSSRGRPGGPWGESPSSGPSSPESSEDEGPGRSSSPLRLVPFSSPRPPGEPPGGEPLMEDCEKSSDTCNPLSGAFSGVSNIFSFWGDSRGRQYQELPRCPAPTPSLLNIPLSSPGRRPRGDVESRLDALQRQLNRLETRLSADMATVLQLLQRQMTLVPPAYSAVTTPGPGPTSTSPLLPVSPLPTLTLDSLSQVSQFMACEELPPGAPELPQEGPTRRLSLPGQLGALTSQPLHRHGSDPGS
row,Structure (SMILES),"hERG current change (%, negative = inhibition) at 10uM [%]"
1,O=[N+]([O-])c1ccc(N2CCN(C(=S)Nc3ccccc3)CC2)cc1,-4.16
2,CCC1CCCCN1CCCNC(=O)c1cc2c(=O)oc3ccc(C)cc3c2s1 (centres unmarked),-69.5
3,Cc1cccc(NC(=O)CCc2nnc3ccc(NCc4ccco4)nn23)n1,6.78
4,CCOc1cc(CNCC(C)C)c(Cl)cc1OCC(=O)Nc1ccccc1,-15.2
5,CCOC(=O)C1CCCN(C(=O)/C=C/c2ccc([N+](=O)[O-])cc2)C1 (centres unmarked),-64.8
6,Cc1ccc(C)c2[nH]c(=O)c(CN(CCN3CCCC3)C(=O)Nc3cccc(Cl)c3)cc12,-74.1
7,COc1ccc(S(=O)(=O)N2CCOC23CCN(S(=O)(=O)c2ccccc2)CC3)cc1,8.72
8,COc1ccc(N(CC(=O)NCc2ccncc2)S(=O)(=O)c2ccc(C)c([N+](=O)[O-])c2)cc1,-50.9
9,O=C(NC1CC1)C1CCN(C2CCN(C(=O)/C=C/c3ccc(F)cc3)CC2)CC1,-62.9
10,C=CCc1ccccc1OCC(O)CN(C(C)C)C(C)C.Cl (centres unmarked),-59.2
11,C[C@H](NC(=O)c1ccccc1Cl)C(=O)OCC(=O)N1CCN(c2ccccc2)CC1,-9.59
12,Cc1cccc(N2CCN(S(=O)(=O)c3ccc4c(c3)CCC(=O)N4)CC2C)c1 (centres unmarked),-8.91
13,Cc1cccc(N2C(=O)CC(N3CCN(Cc4ccc5c(c4)OCO5)CC3)C2=O)c1 (centres unmarked),-19.1
14,CC1CN(CCCCSc2ccc(Cl)cc2)CC(C)O1.O=C(O)C(=O)O (centres unmarked),-31.6
15,CC1(C)NC(=O)N(CCOc2ccc([N+](=O)[O-])cc2)C1=O,-37.6
16,CCn1c2ccccc2c2cc(NC(=O)c3cccc(OC)c3)ccc21,13.9
17,O=C(NC(CC(=O)N1CCN(c2ccccc2)CC1)c1ccccc1)c1ccccc1Cl (centres unmarked),-46.8
18,COC(=O)CCCCC1SCC(NC(=O)OC)C1NC(=O)OC (centres unmarked),2.09
19,COc1ccccc1N1CCN(C(=O)c2cc(-c3ccccc3)on2)CC1,8.22
20,CCN1CCN(c2oc(COc3ccc(Cl)cc3)nc2C#N)CC1,-77
21,COCCCNC(=O)c1ccc2c(=O)n(Cc3ccccc3OC)c(=S)[nH]c2c1,6.43
22,O=C(COC(=O)c1ccccc1C(=O)c1ccccc1)NCCc1ccc(Cl)cc1Cl,-31.9
23,CCOc1ccc(CN2CCN(C(=O)c3ccccc3)CC2)cc1,-39.5

row,Structure (SMILES),"hERG current change (%, negative = inhibition) at 10uM [%]"
1,O=C(C[n+]1cc(-c2ccccc2)n2c1CCC2)OCc1ccccc1.[Br-],-15.2
2,Cc1[nH]n2c(=O)c3c(nc2c1-c1ccccc1)CCC3,0.138
3,CN(C)S(=O)(=O)c1ccc(C(=O)NCC2(N3CCOCC3)CCCCC2)cc1,-9.69
4,O=C(/C(C=Nc1ccc(F)cc1)=C(/O)c1ccco1)C(F)(F)F,-26.7
5,O=C(COc1ccc(Br)cc1Br)NC1CCCC1,12.9
6,COc1ccc(C(C(=O)NC2CCCCC2)N(C(=O)c2ccco2)c2ccccc2C(C)=O)cc1OC (centres unmarked),9.15
7,COc1ccc(NC(=O)CSCC(=O)N2CCN(C(=O)c3ccco3)CC2)cc1,-55.1
8,CCCc1cc(=O)oc2c(C)c(OCC(=O)NCCCn3ccnc3)ccc12,-75.3
9,CCCc1cc(=O)n2nc(N3CCC(C(=O)NCc4ccco4)CC3)sc2n1,-44.4
10,COc1ccc(Cn2c(-c3ccco3)nc3c(c(=O)c4ccccc4n3C)c2=O)cc1,-35.3
11,CC1CCN(S(=O)(=O)c2ccc(NC(=O)CN3CCN(C)CC3)cc2)CC1,-16
12,O=c1c2c(-c3ccccc3)csc2nc2n1CCC2,14.5
13,CN(C)CCCN(C(=O)c1ccc([N+](=O)[O-])s1)c1nc2cc3c(cc2s1)OCCO3.Cl,-71.3
14,CCCCNCc1nc2ccccc2c(=O)[nH]1.Cl,5.81
15,COc1cc(OC)c(OC)cc1CNCCc1cccc(F)c1.O=C(O)C(=O)O,-15.2
16,Cc1ccc(F)c(NC(=O)c2c(-c3ccccc3)noc2C)c1,7.17
17,COc1ccc(-c2noc(CCC(=O)N3CCN(Cc4ccccc4)CC3)n2)cc1,-32.8
18,C(=N\NC1=Nc2cccc3cccc1c23)/c1cccnc1,-5.08
19,Cc1ccc(N2CC(C(=O)N3CCN(c4ccccc4)CC3)CC2=O)cc1 (centres unmarked),-17.6
20,COc1ccc(CCN2CC(C(=O)N(C)Cc3ccccc3OC)CCC2=O)cc1 (centres unmarked),-29.4
21,O=C(COC(=O)c1ncc(Cl)c(Cl)c1Cl)NNC(=O)c1ccccc1,-1.26
22,O=c1[nH]c(CN2CCN(Cc3ccc4c(c3)OCO4)CC2)nc2ccccc12,-58.9
23,O=C(NCC1CCN(S(=O)(=O)c2ccccc2)CC1)Nc1ccc(F)cc1F,-4.47

row,Structure (SMILES),"hERG current change (%, negative = inhibition) at 10uM [%]"
1,COc1cc(CNC2CCCC2)cc(Br)c1OCC(=O)Nc1ccccc1C,-1.01
2,CCCCCCSc1ncc(C#N)c(N)n1,-4.45
3,Cc1sc2ncnc(N3CCN(S(=O)(=O)c4ccccc4)CC3)c2c1C,-18.6
4,O=C(N/C(=C/c1ccccc1)C(=O)N1CCOCC1)c1ccc([N+](=O)[O-])cc1,-64.2
5,CCOc1ccc(S(=O)(=O)Nc2ccc(C(=O)NCC3(N4CCCCC4)CCCCC3)cc2)cc1,-45.8
6,COc1ccc(C2c3ccc(O)cc3Oc3ncn(CCN4CCOCC4)c(=N)c32)cc1OC (centres unmarked),-11.8
7,COc1ccc(C)cc1NC(=O)CSCc1ccccc1C,-4
8,CCC/C(=N\NC(=O)CNC(=O)c1ccc(Cl)cc1)c1ccccc1,-1.56
9,CC1CCCN(CC(=O)Nc2ccc(S(=O)(=O)N3CCCC3)cc2)C1 (centres unmarked),1.82
10,CCOC(=O)c1c(-n2c(C)cc(C=C3C(=O)NC(=S)NC3=O)c2C)sc2c1CCCC2,-5.55
11,COc1ccc(C(=O)NC2CC(C)(C)Cc3c2cnn3-c2ccccc2)c(OC)c1 (centres unmarked),-2.5
12,CC1CCCCC1NC(=O)COC(=O)CCC(=O)c1cccs1 (centres unmarked),17.3
13,Cc1cccc(N2CCN(C(=O)CC(NC(=O)c3ccccc3Cl)c3ccccc3)CC2)c1C (centres unmarked),-59.9
14,Nc1ccc(-n2nncc2-c2ccc(Cl)cc2)cc1,-35.9
15,CCOc1ccccc1N1CCN(C(=S)Nc2ccc(S(=O)(=O)Nc3ncccn3)cc2)CC1,-3.73
16,CC(C)(C)NC(=O)[C@@H]1C[C@@H]2CCCC[C@@H]2CN1C[C@@H](O)[C@H](Cc1ccccc1)NC(=O)[C@H](CC(N)=O)NC(=O)c1ccc2ccccc2n1.CS(=O)(=O)O,-72.1
17,Cc1ccc(-c2cn(-c3ccccc3)c3[n+]2CCCS3)cc1.[Br-],-29.1
18,CC(=O)N1c2ccc(S(=O)(=O)N3CCCC(C(=O)NCc4ccccc4)C3)cc2CC1C (centres unmarked),13.7
19,COc1ccccc1OCC(=O)Nc1cccc(-c2nc3ccccc3o2)c1,0.23
20,O=C(/C=C/c1cccnc1)c1ccc([N+](=O)[O-])cc1,-42.3
21,COc1ccc(CCn2c(-c3ccccc3)nc3c(c(=O)c4ccccc4n3C)c2=O)cc1,11.3
22,O=C(c1ccc(F)cc1)N1CCCC(C(=O)N2CCCCC2)C1 (centres unmarked),16.5
23,Cc1cc(C)c(NC(=O)CCCOC(=O)C2=COCCO2)c(C)c1,16.1

row,Structure (SMILES),"hERG current change (%, negative = inhibition) at 10uM [%]"
1,CCOc1ccc(N2CC(C(=O)NCCCN3CCOCC3)CC2=O)cc1 (centres unmarked),-5.47
2,CCSc1ccccc1C(=O)N1CCN(c2ccccc2F)CC1,17.6
3,CCOC(=O)C1CCCN(Cc2nc(Cc3ccccc3Cl)no2)C1 (centres unmarked),-14.1
4,O=C(O)CCc1n[nH]c(=S)[nH]c1=O,5.81
5,Cc1nc2ccccn2c1CN(C)C(=O)C1CCC(=O)N(CCc2cccc(F)c2)C1 (centres unmarked),-75.6
6,CN1CCN(C(=O)/C(=C/c2ccccc2F)NC(=O)c2ccccc2)CC1,-29.2
7,Clc1cccc(Cl)c1CSc1nnc(CN2CCOCC2)n1-c1ccccc1,-28.9
8,Cc1cc(Cl)c2oc(C(=O)N3CCN(c4cccc(C)n4)CC3)c(C)c2c1,16.3
9,O=C(NC1=NCCS1)c1cc(Cl)ccc1Cl,-24
10,O=C(c1ccc(-c2cccc(C(F)(F)F)c2)o1)N1CCN(c2ccccc2O)CC1,17.1
11,C/C(=N\Nc1cc(N2CCOCC2)ncn1)c1cccc([N+](=O)[O-])c1,4.5
12,CCCCN(CC)C(=O)/C=C/c1cccc([N+](=O)[O-])c1,-63.5
13,COCCn1c(SCC(=O)NC2CCCC2)nnc1C(C)C,22.6
14,CC1Cc2cc(S(=O)(=O)N3CCCC(C(=O)N4CCCCC4)C3)ccc2N1C(=O)C1CC1 (centres unmarked),-4.84
15,O=C(c1cc2sccc2n1Cc1ccccc1)N1CCN(c2nc3ccccc3s2)CC1,-17
16,Cc1cccn2c(=O)c3cc(C(=O)NC4CCCC4)c(=N)n(C4CCCCC4)c3nc12,-80.7
17,COc1ccc(-n2c(SCc3ccc(C#N)cc3)nnc2-c2ccccn2)cc1,-58.3
18,O=C1CC2(CCN(C(=O)c3ccc(Cl)cc3)CC2)Oc2ccccc21,-87.8
19,CCOc1cc2[nH]c(=O)n(Cc3ccc(C(=O)NCCCN4CCCC4=O)cc3)c(=O)c2cc1OCC,16.2
20,CCN(CC(=O)Nc1cccc(OC)c1)CC(=O)Nc1ccc(C)cc1Cl,-10.4
